Fam108B inh = blocks mouse Fam108B hydrolase in RBBP9 counter-screen | recombinant Fam108B, FP-Rh probe fluorescence polarization | inhibition, % at 9.51 µM | 0.33% of 300,000 active | AID 1947;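 active = inhibition above the screen mean inhibition plus 3 SD, computed separately per campaign, cut at about 18% in these data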;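 note: inhibitors lower polarization as less probe binds the enzyme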
PAFAH1B2 inh = inhibitors of human PAFAH1B2; P68402; recombinant PAFAH1B2, FP-rhodamine activity probe, fluorescence polarization; inhibition, % at 3.39 µM; 1.2% of 340,000 active; AID 492953;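 active = inhibition above the mean of all tested compounds plus 3 SD, cut at about 24% in these data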;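 note: 0% = enzyme with DMSO and 100% = wells lacking PAFAH1B2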
Target sequence (P68402 whole entry, looked up): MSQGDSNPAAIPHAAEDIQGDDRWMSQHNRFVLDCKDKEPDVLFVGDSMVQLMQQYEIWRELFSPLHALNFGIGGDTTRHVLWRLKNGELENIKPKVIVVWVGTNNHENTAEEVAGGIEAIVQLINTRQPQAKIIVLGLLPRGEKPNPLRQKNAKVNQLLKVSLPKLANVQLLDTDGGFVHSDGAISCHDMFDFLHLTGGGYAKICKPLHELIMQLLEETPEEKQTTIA
PAFAH1B3 FP inh = PAFAH1B3 (human) inhibition; inhibition, % at 3.39 µM; recombinant PAFAH1B3, FP-rhodamine probe, fluorescence polarization; Q15102; 0.28% of 340,000 active;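 active = inhibition above the screen-wide average of all tested compounds plus 3 SD, cut at about 25% in these data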;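 note: 0% = enzyme with DMSO only and 100% = wells lacking PAFAH1B3 protein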
PME-1 primary = blocks human protein phosphatase methylesterase 1 | recombinant PME-1, FP-Rh probe fluorescence polarization | Q9Y570 | 0.53% of 320,000 active | inhibition, % at 5.9 µM;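 active = inhibition above the campaign mean of all compounds plus 3 SD, cut at about 26% in these data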;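 note: competitive labeling of PME-1 active site by serine hydrolase directed probe; 0% = PME-1 with DMSO and 100% = wells lacking PME-1 enzyme; inhibitors block probe labeling so polarization falls and inhibition rises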
Target sequence (Q9Y570 whole entry, looked up): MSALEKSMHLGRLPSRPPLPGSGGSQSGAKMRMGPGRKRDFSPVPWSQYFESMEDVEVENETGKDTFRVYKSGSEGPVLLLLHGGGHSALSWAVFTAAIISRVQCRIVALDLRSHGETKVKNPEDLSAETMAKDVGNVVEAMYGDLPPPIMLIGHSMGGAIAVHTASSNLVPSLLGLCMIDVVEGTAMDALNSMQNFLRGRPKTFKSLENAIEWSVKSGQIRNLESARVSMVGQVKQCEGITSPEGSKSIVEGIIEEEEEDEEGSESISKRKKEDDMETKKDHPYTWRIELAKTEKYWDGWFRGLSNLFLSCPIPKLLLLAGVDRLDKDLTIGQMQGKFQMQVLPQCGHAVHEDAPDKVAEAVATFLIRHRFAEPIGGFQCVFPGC
PAFAH2 inh = inhibitors of human PAFAH2; recombinant PAFAH2, FP-rhodamine activity probe, fluorescence polarization; 0.99% of 340,000 active; Q99487; inhibition, % at 3.39 µM;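 active = inhibition above the mean over all tested compounds plus 3 SD, cut at about 30% in these data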;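 note: inhibitors block probe labeling of enzyme so polarization drops; 0% = enzyme with DMSO and 100% = wells lacking PAFAH2 protein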
pPAFAH FP inh = pPAFAH (human) enzyme inhibition | 1.5% of 330,000 active | inhibition, % at 3.39 µM | recombinant pPAFAH, FP-rhodamine probe fluorescence polarization;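 active = inhibition above the mean inhibition across the screen plus 3 SD, cut at about 25% in these data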;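 note: inhibitors block binding of the rhodamine activity-based probe so polarization drops; 0% = enzyme with DMSO and 100% = wells lacking pPAFAH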
pPAFAH FP conf = pPAFAH (human) inhibition, confirmed; shares compounds with pPAFAH FP inh; AID 463230; recombinant pPAFAH, FP-Rh probe fluorescence polarization; 72% of 2,300 active; inhibition, % at 3.39 µM;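 active = mean inhibition of the triplicate above the hit cutoff set for the earlier primary screen, cut at about 25% in these data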;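 note: 0% = enzyme with DMSO and 100% = wells lacking pPAFAH enzyme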
Starred values were filed as active, the others as inactive. Sampled rows, rich in hits. Any-hit rate of the full collection: about 2.8%.

N#C/C(=N\Nc1cccc(C(F)(F)F)c1)C(=O)c1ccsc1 was read as Fam108B inh 10, PAFAH1B2 inh 11, PAFAH1B3 FP inh 7, PME-1 primary 16, PAFAH2 inh 16, pPAFAH FP inh 37* and pPAFAH FP conf 29*.
CCc1ccc(NC(=O)C(C)OC(=O)c2cc(=O)[nH]c3ccc(S(=O)(=O)Nc4ccc(F)cc4)cc23)cc1 (centres undefined) was read as Fam108B inh -28, PAFAH1B2 inh -14, PAFAH1B3 FP inh -23, PME-1 primary -23, PAFAH2 inh -33, pPAFAH FP inh 73* and pPAFAH FP conf 56*.
`CCOC(=O)C1CCN(C(=O)Cn2cnc3sc(C)c(S(=O)(=O)N4CCOCC4)c3c2=O)CC1` gave Fam108B inh 4, PAFAH1B2 inh 2, PAFAH1B3 FP inh 3, PME-1 primary 1, PAFAH2 inh -4 and pPAFAH FP inh 7.
Screening CCOC(=O)C1=C(C)N(C[C@@H]2CC[C@@H](Cc3ccc(-c4ccccc4)cc3)O2)C(=O)NC1c1ccc(SCc2ccco2)c([N+](=O)[O-])c1 (some centres undefined) returned PAFAH1B2 inh 1, PAFAH1B3 FP inh 0, PAFAH2 inh 5, pPAFAH FP inh 56* and pPAFAH FP conf 25*.
`O=C1CCc2cc(NS(=O)(=O)c3ccc([N+](=O)[O-])cc3)cc3c2N1CCC3` gave Fam108B inh 2, PAFAH1B2 inh 1, PAFAH1B3 FP inh 1, PME-1 primary 0, PAFAH2 inh 1 and pPAFAH FP inh 12.
Screening COc1ccc(N2CCC(CNC(=O)Nc3ccc(Cl)cc3)C2)cc1 (centres undefined) returned Fam108B inh 1, PAFAH1B2 inh 0, PAFAH1B3 FP inh 6, PME-1 primary 11, PAFAH2 inh -5, pPAFAH FP inh 36* and pPAFAH FP conf 5.
`COc1ccc2sc(-c3ccc(N(C)C)cc3)c(C#Cc3cncn3C)c2c1` gave PAFAH1B2 inh 12, PAFAH1B3 FP inh 19, PAFAH2 inh 6, pPAFAH FP inh 42* and pPAFAH FP conf 38*.
Screening CCOc1ccc(NS(=O)(=O)c2ccc(C(=O)NCC(c3ccc(OC)cc3)N3CCCC3)cc2)cc1 (centres undefined) returned Fam108B inh -5, PAFAH1B2 inh 2, PAFAH1B3 FP inh 3, PME-1 primary -1, PAFAH2 inh 8, pPAFAH FP inh 49* and pPAFAH FP conf 41*.
Screening COc1cc(NC(=O)c2ccccc2)c(OC)cc1NC(=O)Cc1cccs1 returned Fam108B inh 3, PME-1 primary -4, pPAFAH FP inh 46* and pPAFAH FP conf 21.
`COc1ccc(CNc2ncnc3c2[nH]c2cc(OC)c(OC)cc23)cc1` gave Fam108B inh 14, PAFAH1B2 inh 11, PAFAH1B3 FP inh 19, PME-1 primary 3, PAFAH2 inh 12, pPAFAH FP inh 36* and pPAFAH FP conf 22.
Cc1c(C(=O)NNC(=O)c2ccccc2O)oc2ccc(Br)cc12 was read as Fam108B inh 0, PAFAH1B2 inh 2, PAFAH1B3 FP inh 6, PME-1 primary -9, PAFAH2 inh 6, pPAFAH FP inh 58* and pPAFAH FP conf 70*.
For Cc1ccc(C(=O)N[C@H](C(=O)OCc2nnc(-c3ccccc3)o2)C(C)C)cc1 the results were Fam108B inh 1, PAFAH1B2 inh 7, PAFAH1B3 FP inh 2, PME-1 primary -5, PAFAH2 inh 6 and pPAFAH FP inh 2.
Screening OCC1OC(n2cnc3c(N4CCCCC4)ncnc32)C(O)C1O (centres undefined) returned PAFAH1B2 inh 4, PAFAH1B3 FP inh 8 and PAFAH2 inh -4.
`COc1ccc(S(=O)(=O)Nc2cccc(-c3ccc(N4CCCCCC4)nn3)c2)c(OC)c1` gave Fam108B inh -15, PAFAH1B2 inh 0, PAFAH1B3 FP inh -8, PME-1 primary 1, PAFAH2 inh -7 and pPAFAH FP inh 5.
`COc1ccccc1NC(=O)Nc1ccc(C(N)=O)cc1` gave Fam108B inh 2, PAFAH1B2 inh 2, PAFAH1B3 FP inh 0, PME-1 primary 1, PAFAH2 inh -1, pPAFAH FP inh 42* and pPAFAH FP conf -1.
COc1ccccc1NC(=O)CSc1nc(O)cc(=O)n1-c1ccccc1OC was read as Fam108B inh 0, PAFAH1B2 inh -3, PAFAH1B3 FP inh 6, PME-1 primary -3, PAFAH2 inh -3, pPAFAH FP inh 43* and pPAFAH FP conf 0.
N#CC(=Nc1ccccc1)c1ccccc1 was read as PAFAH1B2 inh 7, PAFAH1B3 FP inh -3 and PAFAH2 inh 4.
CCN(CC)S(=O)(=O)c1cc(NC(=O)COC(=O)C2CCC2)ccc1C was read as PAFAH1B2 inh 4, PAFAH1B3 FP inh 14, PME-1 primary -1, PAFAH2 inh 14 and pPAFAH FP inh 8.
`Cn1nc(C(=O)N2CCN(c3ccccn3)CC2)c2ccccc2c1=O` gave Fam108B inh 0, PAFAH1B2 inh 8, PAFAH1B3 FP inh -1, PME-1 primary 0, PAFAH2 inh -8 and pPAFAH FP inh 0.
For CCOC(=O)C1Nc2ccc(C(=O)O)cc2C2C=CCC12 (centres undefined) the results were Fam108B inh 18, PAFAH1B2 inh 24, PAFAH1B3 FP inh 49*, PME-1 primary -39, PAFAH2 inh 18, pPAFAH FP inh 40* and pPAFAH FP conf 7.
Screening CC(C)C(=O)NC(c1ccccc1Cl)c1c(O)ccc2ccccc12 (centres undefined) returned Fam108B inh 5, PAFAH1B2 inh 3, PAFAH1B3 FP inh 10, PME-1 primary 12, PAFAH2 inh 10 and pPAFAH FP inh -15.
Screening Cc1ccc(OCCC(=O)OCC(=O)NC(=O)NCc2ccccc2)cc1 returned Fam108B inh -3, PAFAH1B2 inh 5, PAFAH1B3 FP inh -4, PME-1 primary -5, PAFAH2 inh 2 and pPAFAH FP inh 16.
`O=C(CN1C(=O)/C(=C\c2ccco2)SC1=S)Nc1ccc(O)cc1C(=O)O` gave Fam108B inh 10, PAFAH1B2 inh 2, PAFAH1B3 FP inh 11, PME-1 primary -27, PAFAH2 inh 20, pPAFAH FP inh 42* and pPAFAH FP conf 11.
For COc1ccc(-n2cnc3cc(NS(=O)(=O)c4ccc(C)cc4)ccc32)cc1 the results were Fam108B inh -5, PAFAH1B2 inh 12, PAFAH1B3 FP inh 4, PME-1 primary 1, PAFAH2 inh 0 and pPAFAH FP inh -10.
